Laboratory results from patent US10344301, “Mutants of the bacteriophage lambda integrase” (AGENCY FOR SCIENCE, TECHNOLOGY AND RESEARCH).

T1: I43F C2 integrase (Bacteriophage lambda, UniProt P03700 SEQ:1-356, I43F)
T1 sequence: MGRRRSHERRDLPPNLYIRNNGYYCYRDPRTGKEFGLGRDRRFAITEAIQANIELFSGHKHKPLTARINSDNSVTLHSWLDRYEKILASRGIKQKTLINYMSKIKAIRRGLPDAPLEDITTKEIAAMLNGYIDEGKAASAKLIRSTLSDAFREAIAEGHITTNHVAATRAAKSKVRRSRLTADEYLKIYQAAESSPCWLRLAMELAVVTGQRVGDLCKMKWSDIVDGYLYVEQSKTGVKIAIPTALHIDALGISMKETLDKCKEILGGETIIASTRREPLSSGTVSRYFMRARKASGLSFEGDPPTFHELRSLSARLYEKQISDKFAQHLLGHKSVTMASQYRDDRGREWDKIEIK


Target: T1, I43F C2 integrase
Assay: IVT; E319G removed from C3
Details: tags: PURExpress IVT

Binder | binding signal
attB ; attP (dsDNA ; dsDNA) DNA 1: CTGCTTTTTTATACTAACTTG DNA 2: CAAGTTAGTATAAAAAAGCAG DNA 3: CAGCTTTTTTATACTAAGTTG DNA 4: CAACTTAGTATAAAAAAGCTG | ~3 fold reduced vs C3
attH ; attPH (dsDNA ; dsDNA) DNA 1: CTGCTTTCTTATACCAAGTGG DNA 2: CCACTTGGTATAAGAAAGCAG DNA 3: CAGCTTTCTTATACCAAGTTG DNA 4: CAACTTGGTATAAGAAAGCTG | ~3 fold reduced vs C3
attH4X ; attP4X (dsDNA ; dsDNA) DNA 1: ACGCTTTATTTCATTAAGTTG DNA 2: CAACTTAATGAAATAAAGCGT DNA 3: CAGCTTTATTTCATTAAGTTG DNA 4: CAACTTAATGAAATAAAGCTG | ~3 fold reduced vs C3
